Measured values from PubChem BioAssay (NCI).
This is part of a sample that, as a whole, favours compounds with a hit. Of some 83,000 tested, about 20% had one in any assay.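 Values shown are percent growth following 48 h exposure of cells in 96-well plates to a single concentration of compound; below 10 was considered active.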 A number with no mark means an inactive call. Active and inactive are the calls of the source.

Experiments:
Experiment in all cases: NCI-60 one-dose screen, 48 h (100 = growth as untreated, 0 = no growth, -100 = all killed)
NCI-H23 lung = conditions: 10 µM unless noted
NCI-H460 lung = conditions: 10 µM unless noted
786-0 renal = conditions: 10 µM unless noted
DU-145 prostate = conditions: 10 µM unless noted
MDA-MB-231 breast = conditions: 10 µM unless noted
SF-268 CNS = conditions: 10 µM unless noted
SF-539 CNS = conditions: 10 µM unless noted
UACC-257 melanoma = conditions: 10 µM unless noted
HCT-15 colon = conditions: 10 µM
PC-3 prostate = conditions: 10 µM unless noted
SK-MEL-5 melanoma = conditions: 10 µM unless noted
LOX IMVI melanoma = conditions: 10 µM unless noted
SK-MEL-28 melanoma = conditions: 10 µM unless noted
SN12C renal = conditions: 10 µM unless noted
NCI/ADR-RES ovarian = conditions: 10 µM unless noted
SW-620 colon = conditions: 10 µM unless noted
MCF7 breast = conditions: 10 µM unless noted
HCT-116 colon = conditions: 10 µM unless noted
HCC-2998 colon = conditions: 10 µM unless noted
KM12 colon = conditions: 10 µM unless noted

Row | SMILES | growth (NCI-H23 lung) | growth (NCI-H460 lung) | growth (786-0 renal) | growth (DU-145 prostate) | growth (MDA-MB-231 breast) | growth (SF-268 CNS) | growth (SF-539 CNS) | growth (UACC-257 melanoma) | growth (HCT-15 colon) | growth (PC-3 prostate) | growth (SK-MEL-5 melanoma) | growth (LOX IMVI melanoma) | growth (SK-MEL-28 melanoma) | growth (SN12C renal) | growth (NCI/ADR-RES ovarian) | growth (SW-620 colon) | growth (MCF7 breast) | growth (HCT-116 colon) | growth (HCC-2998 colon) | growth (KM12 colon)
1 | CCCCOC(=O)c1ccccc1C(=O)O.CCCCOC(=O)c1ccccc1C(=O)O.[Cu+2] | 107% | 109% | 106% | 113% | 124% | 120% | 111% | 110% | 112% | 111% | 98% | 89.4% | 111% | 113% | 111% | 98.8% | 98.3% | 102% | 104% | 105%
2 | N#[N+]c1nc2nc(N)[nH]c(=O)c2[nH]1 | 103% | 101% | 102% | 105% | 107% | 104% | 101% | 88.8% | 97.9% | 96.8% | 92.5% | 98.5% | 111% | 99.9% | 101% | 97.9% | 90.7% | 96.8% | 104% | 108%
3 | Cc1nnc([S-])s1.[Au+].c1ccc([PH+](c2ccccc2)c2ccccc2)cc1 | 12.2% | 57.3% | -29.7% (active) | 18.6% | 4.44% (active) | 7.17% (active) | -22.9% (active) | -12.4% (active) | -76% (active) | 15.4% | -45.9% (active) | -60.6% (active) | -55.7% (active) | 6.71% (active) | 63.4% | -70.6% (active) | -64.1% (active) | -60.1% (active) | 37% | 49.1%
4 | ClCCN(CCCl)c1nc(Cl)c(C2CC(c3ccc(Cl)cc3)=NN2c2cc(Cl)cc(Cl)c2)s1 (centres undefined) | – | 101% | 103% | 116% | 107% | 102% | 118% | 94.4% | 105% | 93.6% | 115% | 106% | 121% | 92% | 114% | 99.2% | 95.1% | 85.8% | 109% | 108%
